Measurements taken from PubChem BioAssay (NCATS).
Results filed as inconclusive are left out. A call without a number means that no potency is given here. Activity calls are given as the source filed them. Calls follow the shape of the dose curve; as a rule, active = well fitted cell-killing curve with a large enough effect; inconclusive = small, poorly fitted or top-dose-only effect, or effect the other way; inactive = flat fitted curve, though single readings scatter.

assay: qHTS of pediatric cancer cell lines to identify multiple opportunities for drug repurposing: Confirmatory screen for control Hh wild type fibroblast cells (AID 1347121); conditions: viability qHTS; series mostly up to 45.9 µM; also: nearly all actives have a fitted effect of over 70% in size
Text: Drug repurposing or repositioning has been offered as a strategy for drug development in oncology programs. This approach has special potential for childhood cancers and other rare or orphan diseases, where the expected return on new drug development has been a disincentive to pharmaceuticals.
In this project we exploit the poly-pharmacology of drugs to discover new indications via phenotypic screening of a panel of 19 well-characterized cell lines derived from solid tumors seen in children and adolescents. The goal is to identify approved drugs with previously unrecognized anticancer properties that has the potential to reveal new mechanisms and biological processes involved in carcinogenesis or drug resistance. We employed a titration-based paradigm (quantitative high-throughput screening or qHTS), where all compounds were tested at multiple concentrations for their effect on cell viability. Concentration-response curves (CRCs) were derived directly from the primary screen, and both potency and efficacy values were used to identify compounds with robust bioactivity profiles. We screened the NIH Chemical Genomics Center (NCGC) Pharmaceutical Collection (NPC) and Mechanism Interrogation Plate (MIPE) small molecule collections of approved and investigational compounds against these cell lines; and measured metabolically active cells after 48 hours of compound treatment as a proxy for cell viability.
Assay Submitter: Nathalia J. Martinez, National Center for Advancing Translational Sciences, National Institutes of Health, Rockville, MD, USA; email: natalia.martinez@nih.gov
[1] Shen, M et al. Quantitative high-throughput phenotypic screening of pediatric cancer cell lines identifies multiple opportunities for drug repurposing. Oncotarget 2017 Dec 19;9(4):4758-4772. PMID 29435139.
The cells were obtained from University of North Carolina (UNC), Pediatric Preclinical Testing Program (PPT), and Coriell Institute (CI).
qHTS cell viability assay:
Cells were assayed in growth media at a density of 500-1,000 cells/well. Five microliters of cells were dispensed into 1,536-well, white, solid-bottom, TC-treated plates (Greiner Bio One) using a multidrop dispenser and incubated at 37 degrees C, 5% CO2, under a humidified atmosphere for 5 hours. Twenty-three nanoliters of compounds and controls (neutral control DMSO or positive control bortezomib at final concentration of 2.3 µM) were subsequently transferred by Kalypsys pintool. For primary screens, the MIPE collection was tested at 11-point dilutions (final concentrations range from 0.78 nM to 46 µM) and the NPC collection at 8-point dilutions (final concentrations range from 0.59 nM to 46 µM). Compounds tested in follow-up screens were assayed at 11-point dilutions. Cells were incubated for 48 hours, followed by addition of 3 µL of CellTiter-Glo (Promega). After a 15 min incubation at room temperature, samples were analyzed for luminescence intensity using a ViewLux High-throughput CCD imager equipped with clear filters.
Potency is read from the fitted curve at half-maximal effect.

Row | Structure (SMILES) | Potency
1 | CO[C@@H]1[C@@H](OC)[C@H](C)[C@@](O)(CC(=O)O)O[C@H]1[C@H](C)[C@H]1O[C@@]2(CC[C@@](C)([C@H]3CC[C@@](C)([C@@H]4O[C@@H]([C@H]5O[C@](C)(O)[C@H](C)C[C@@H]5C)C[C@@H]4OC4C[C@H](OC)[C@@H](OC)[C@H](C)O4)O3)O2)C[C@H](O)[C@H]1C (some centres undefined) | 8.27 µM (active)
2 | CC(=O)OCC(=O)[C@@]1(O)CCC2C3CCC4=CC(=O)CC[C@]4(C)C3[C@@H](O)C[C@@]21C (some centres undefined) | inactive
3 | CCc1cc2cc(OC)c(OC)cc2c(Cc2ccccc2)n1 | inactive
4 | CC(=O)OCC(=O)[C@@]1(O)[C@H](OC(C)=O)C[C@H]2[C@@H]3CCC4=CC(=O)C=C[C@]4(C)[C@@]3(F)[C@@H](O)C[C@@]21C | inactive
5 | CCOC(=O)O[C@]1(C(=O)OCCl)CC[C@H]2[C@@H]3CCC4=CC(=O)C=C[C@]4(C)[C@H]3[C@@H](O)C[C@@]21C | inactive
6 | COc1cc(/C=C/C(N)=O)cc(OC)c1OC | inactive
7 | N=C(N)c1ccc(OCCCOc2ccc(C(=N)N)cc2)cc1 | inactive
8 | CCC(=O)O[C@]1(C(=O)COC)[C@@H](C)C[C@H]2[C@@H]3CCC4=CC(=O)C=C[C@]4(C)C3(F)[C@@H](O)C[C@@]21C (some centres undefined) | inactive
9 | CC(=O)O[C@@H]1C(=O)O[C@@H]2[C@H]1OC(=O)[C@@H]2OC(C)=O | inactive
10 | Cc1ccc(C(=O)Oc2ccc(C(O)CNC(C)(C)C)cc2OC(=O)c2ccc(C)cc2)cc1 (centres undefined) | inactive
11 | CCCCC(CC)CNC(=O)CC(C)OC(=O)CCC(=O)O (centres undefined) | inactive
12 | CN(C)CCN(Cc1ccsc1)c1ccccn1 | inactive
13 | C[C@]12CCC(=O)C=C1CC[C@@H]1[C@@H]2[C@@H](O)C[C@@]2(C)[C@H]1CC[C@]2(O)C(=O)COC(=O)CCC(=O)O | inactive
14 | CC(=O)[C@@]1(O)CC[C@H]2[C@@H]3C[C@H](C)C4=CC(=O)CC[C@]4(C)[C@H]3CC[C@@]21C | inactive
15 | C[C@H]1C[C@@H]2[C@H]([C@@H](O)C[C@@]3(C)[C@H]2CC[C@]3(O)C(=O)CO)[C@@]2(C)C=CC(=O)C=C12 | inactive
16 | CC(C)(C)CC(=O)OCC(=O)[C@@]1(O)CC[C@H]2[C@@H]3CCC4=CC(=O)C=C[C@]4(C)[C@H]3[C@@H](O)C[C@@]21C | inactive
17 | CCN(CC)CC(=O)OCC(=O)[C@@]1(O)CC[C@H]2[C@@H]3CCC4=CC(=O)CC[C@]4(C)[C@H]3[C@@H](O)C[C@@]21C | inactive
18 | CCC1=C[C@@H]2CN(C1)Cc1c([nH]c3ccccc13)[C@@](C(=O)OC)(c1cc3c(cc1OC)N(C)[C@H]1[C@@](O)(C(=O)OC)[C@H](OC(C)=O)[C@]4(CC)C=CCN5CC[C@]31[C@@H]54)C2 | inactive
19 | CCC1(c2cnc[nH]2)Cc2ccccc2C1 | inactive
20 | O=c1[nH]sc2cc(Cl)ccc12 | inactive
21 | CCCC(=O)O[C@]1(C(=O)COC(=O)CC)CC[C@H]2[C@@H]3CCC4=CC(=O)CC[C@]4(C)[C@H]3[C@@H](O)C[C@@]21C | inactive
22 | Cc1nc(N)nc(N)c1-c1ccc(Cl)c(Cl)c1 | inactive
23 | Cc1cc(OCCOCC[N+](C)(C)Cc2ccccc2)ccc1C(C)(C)CC(C)(C)C | 20.8 µM (active)
24 | COc1c(C)c2c(c(O)c1C/C=C(\C)CCC(=O)OCCN1CCOCC1)C(=O)OC2 | inactive
